HT1080NT lethal = kills 2HG-producing HT-1080-NT fibrosarcoma cells; AID 686970; HT-1080-NT fibrosarcoma viability, CellTiter-Glo ATP luminescence, 48 h; 1.6% of 360,000 active; Potency, µM (titrated, usually from 46.1 µM), for the others: at the top dose activity, negative = less viability, usual class: cytotoxic;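 further: NT is the 2HG producing partner of a matched IDH1 knockdown line; 0% = DMSO-treated cells and -100% = media-only wells without cells; nearly all actives have a fitted effect of over 55% in size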
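Read-out is CellTiter-Glo luminescence after 10 minutes at room temperature, following 48 hours' compound treatment of HT-1080-NT cells (750 cells/well, RPMI, 5% FBS, 37 degrees C).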
KB-V1 cytotox = KB-V1 MDR subline cytotoxicity. KB-V1 MDR cells viability, CellTiter-Glo, 72 h. Potency, µM (top dose mostly 46.1 µM), most hits filed as cytotoxic. 3.4% of 400,000 active; further: on the % scale 0 is the no-effect control and ±100 the full control effect; nearly all actives have a fitted effect of over 60% in size
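Cells of the MDR subline KB-V1 are plated, dosed with compound at multiple concentrations, and incubated 72 h at 37 degrees C; CellTiter-Glo is then added and luminescence read after 10 min.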
KB-3-1 cytotox = kills parental KB-3-1 adenocarcinoma cells. KB-3-1 viability, CellTiter-Glo ATP luminescence, 72 h. Potency, µM (titrated, usually from 46.1 µM), most hits filed as cytotoxic. 1.4% of 400,000 active. AID 1347075; further: on the % scale 0 is the no-effect control and ±100 the full control effect; nearly all actives have a fitted effect of over 60% in size
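KB-3-1 parental drug-naive adenocarcinoma cells in DMEM/10% FBS, incubated 72 h at 37 C with pin-transferred compounds across a concentration series. Viability by CellTiter-Glo luminescence; concentration-response curves fitted after normalization.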
SW480 rereplic = inducers of DNA re-replication in SW480 colon cancer cells | SW480 DNA re-replication, Hoechst DNA content imaging, 48 h | Potency, µM (doses to about 46.1 µM), for inactives: at the top dose re-replication activation, usual class: activators | 1.8% of 340,000 active; further: % of control where 0% means no effect; nearly all actives have a fitted effect of over 55% in size
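Image-based DNA-content assay: after two days of treatment, nuclei were labelled with the DNA dye Hoechst and imaged, and hits were compounds raising the count of nuclei showing high fluorescence intensity.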
MCF10A rerep = inducers of DNA re-replication in MCF 10A breast cells | MCF 10A DNA re-replication, Hoechst nuclear intensity, 48 h | Potency, µM (series often up to 46.1 µM), inactives show at the top dose activity, positive = re-replication, most hits filed as activators | 2.9% of 350,000 active; further: % of control where 0% means no effect; nearly all actives have a fitted effect of over 50% in size
HT1080 IDH1KD tx = toxicity to HT-1080 IDH1 knockdown cells (counter line). Potency, µM (top dose mostly 46.1 µM), without a hit: at the highest dose activity, negative = toxicity, usual class: cytotoxic. 2% of 360,000 active. AID 686971. HT-1080 IDH1 knockdown viability, ATP luminescence, 48 h;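 further: 0% = DMSO wells and -100% = cell-free medium wells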
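HT-1080-IDH1KD cells (IDH1 knocked down), 750/well in RPMI with 5% FBS, treated with compound 48 h at 37 degrees C. Viability by CellTiter-Glo luminescence, normalised to DMSO and no-cell wells; concentration-response curves classed.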
* = called active by the depositor; i = inactive; ? = inconclusive; / = no result shown; ! = not confirmed by another sample; [ ] = remark or other dose. An excerpt weighted towards active compounds, which were near 8% of everything screened. The call rests on the fitted dose curve; in most records, active means well fitted curve in the direction sought with a large enough effect; inconclusive means small, poorly fitted or top-dose-only effect, or another doubt; inactive means no such curve, though single readings can be large; an effect the other way counts as inactive or inconclusive. Potency means the concentration at half of the fitted maximal effect.

SMILES | HT1080NT lethal | KB-V1 cytotox | KB-3-1 cytotox | SW480 rereplic | MCF10A rerep | HT1080 IDH1KD tx
COc1ccc(C#Cc2c(-c3ccccc3)n(-c3ccccc3)c3ccc(CO)cc23)cc1 | ? | ? | i | ? | 21µM* | ?
O=C(O)CCn1cc(/C=C2\SC(=S)NC2=O)c(-c2ccccc2)n1 | 9% | i | i | 6% | 2% | 11%
CC[C@@H]1C(c2cccc(C)c2)=NN(c2ccccc2)[C@H]1C(=O)N1CCOC1=O | -21% | i | i | -6%[9.22 µM] | ? | -12%
COC(CNc1ncnc2sc(-c3ccccc3)cc12)OC | -3% | i | i | 2% | 20% | -1%
COC(=O)c1ccc(NC(=O)C(=O)N2CCN(C(=S)Nc3ccc(OC)cc3)CC2)cc1 | -6% | 21µM* | i | 16% | -2% | -6%
O=[N+]([O-])c1cc(S(=O)(=O)Nc2ccccc2)ccc1-n1nnc2ccccc21 | -9% | i | i | 2% | 6% | -6%
COC(=O)c1cccc(NC(=O)c2cnn(C)c2)c1 | 27% | i | i | -11% | -1% | 12%
CN(C)CCNC(=O)c1cccc(-c2cnc3c(NC=O)cc(-c4ccc(S(C)(=O)=O)cc4)cn23)c1 | 5% | i | i | / | / | 2%
COc1cccc(C2CC(=O)Nc3cc4c(cc32)OCO4)c1OC(C)C (configuration not stated) | / | i | i | / | / | /
COc1cc2c(cc1NC(=O)CN(C)Cc1ccc(OC)c(OC)c1)oc1ccccc12 | ? | ? | ? | 18µM* | 9.2µM* | ?
COc1cc(-c2noc(C)c2C#Cc2nccn2C)cc(OC)c1OC | ? | 4.6µM*! | 9.2µM*! | ? | 16µM* | ?
O=C(NCc1ccccc1)C1=C[C@H](c2csc3ccccc23)C[C@H](OCCCCO)O1 | -5% | 7.3µM* | ? | ? | ? | -12%
O=C(COc1cccnc1[N+](=O)[O-])Nc1cc(S(=O)(=O)N2CCCCC2)ccc1Cl | 12% | i | i | 12% | -1% | 12%
Nc1nonc1C(=O)N/N=C/c1cccc([N+](=O)[O-])c1 | 15% | i | i | 2% | 0% | 22%
Cc1ccccc1-n1c(C)n[nH]c1=S | 13µM* | i | i | 15µM* | 9.2µM* | ?
O=C(c1ccc(CNS(=O)(=O)c2ccccc2)cc1)N1CCN(Cc2ccccc2)CC1 | ? | 4.6µM* | 18µM* | 21% | 28% | ?
CC1=CC(C)=Nc2ccccc2N1 | 3% | i | i | -10% | 21µM* | -3%
CCOC(=O)[C@H]1[C@H]2COc3ccc(Cl)cc3[C@@H]2N2C(=O)CN(Cc3ccccc3)C(=O)[C@@]12C | 0% | i | i | -8% | 10% | 0%
Cc1ccc(/C=N/NC(=O)CSCc2ccc(Cl)cc2)cc1 | ? | ? | i | -1% | ? | ?
COc1ccccc1CN1C(=O)[C@@H]2Cc3c([nH]c4ccccc34)C(C)(C)N2C1=O | / | 21µM* | ? | -3% | 27% | /
Cc1nn2c(-c3ccncc3)nnc2c2ccccc12 | 13% | i | i | 6% | -17% | 12%
Cc1ccc(C(=O)C(C)Oc2ccc3ccc(=O)oc3c2)cc1 (configuration not stated) | 5% | / | / | 7% | 17% | 0%
CCOC(=O)C1=C(C)NC(=S)NC1c1ccc(-c2ccc(Cl)cc2)o1 (configuration not stated) | 0% | 8.2µM* | ? | 19% | ? | -15%
CCc1ccc2oc(C(=O)NCCc3ccc(OC)c(OC)c3)cc(=O)c2c1 | / | 5.2µM* | 16µM* | / | / | /
Cn1nnc2cc(C(=O)N3CCSCC3)ccc21 | 2% | i | i | -4% | ? | 8%
SMILES | HT1080NT lethal | KB-V1 cytotox | KB-3-1 cytotox | SW480 rereplic | MCF10A rerep | HT1080 IDH1KD tx
O=C(c1ccccc1F)N1CCN(c2ccccc2)CC1 | 16% | ? | i | -4% | -6% | -8%
c1ccc(-c2cc3nc(NCc4cccs4)nc(NCc4ccc5occc5c4)c3s2)cc1 | 16µM* | ? | ? | / | / | 18µM*
O=C1CCc2cc(NS(=O)(=O)c3cc(F)ccc3F)cc3c2N1CC3 | 2% | i | i | -6% | 9% | 2%
Cc1nn(Cc2ccc(Cl)cc2)c(C)c1NC(=O)c1cc(C(C)C)on1 | ? | i | i | -5% | ? | -20%
CCCCNC(=O)c1ccc(-c2nc(CN3CCc4ccccc43)c(C)o2)cc1 | / | 5.2µM* | ? | / | / | /
CCCCNC(=O)C[C@@H]1C[C@@]2(C(=O)OC)CC(C)(C)CC=C2N(Cc2ccc3c(c2)OCO3)C1=O | -19% | ? | i | / | / | -15%
COc1ccc2ccccc2c1/C=N/n1cnnc1 | 1% | i | i | -5% | 1% | -1%
O=C(NCc1cccnc1)Nc1ccc(Br)cc1 | 13% | i | i | 0% | -1% | 18%
CCOc1ccc(CCNC(=O)c2nn(-c3ccc(OC)c(Cl)c3)c(=O)c3c2c2ccccc2n3C)cc1OCC | / | i | i | / | / | /
Nc1[nH]c(C(=O)c2ccc(Br)cc2)c(-c2ccc(Br)cc2)c1C(=O)NCCc1c[nH]c2ccccc12 | ? | 21µM* | ? | / | / | ?
Cc1ccc2c(n1)sc1c(-c3ccc(Br)cc3)c(C#N)c(N)nc12 | 2% | i | i | 2.3µM* | ? | -27%
CNC(=O)CSc1nc2ccccc2c(=O)n1-c1cc(OC)ccc1OC | -5% | i | i | -32% | 23% | 7%
COc1cccc2sc3cc(NCCCN4CCOCC4)ccc3c(=O)c12 | 3% | i | i | 29% | 18µM* | 9%
COCCCN1C(=O)C(CC(=O)NCc2cccc3ccccc23)CC(C(=O)N2CCOCC2)=C1C (configuration not stated) | 18% | i | i | / | / | 20%

Assay outcomes as filed in PubChem.
